Reference: PubChem BioAssay AID743047 (Broad Institute, 2013)
Measured potencies and affinities stand elsewhere. Activity calls are given as the source filed them. How the calls were made is not given here.

Test: PAX5 activity inhibitors, dose response, selectivity assay for PAX8 inhibitor project, cell-based, plate reader, dry powder samples (AID 743047)
Conditions: cell-based PAX5 selectivity counter-screen; series mostly up to 50 µM

Row | SMILES | outcome | activity change, negative = inhibition
1 | Cc1ccc2cccc(NS(=O)(=O)c3ccccc3)c2n1 | inactive | –
2 | N#C[C@H]1[C@@H](c2ccc(C#Cc3cccc(F)c3)cc2)[C@@H](CO)N1C(=O)C1CCCC1 | inactive | –
3 | C[C@H]1CN([C@@H](C)CO)C(=O)CCCn2nncc2CO[C@@H]1CN(C)C(=O)Nc1ccc(-c2cccs2)cc1 | inactive | –
4 | COc1ccc(OC)c2sc(N(CCCN(C)C)C(=O)CCS(=O)(=O)c3ccccc3)nc12 | inactive | –
5 | CN(C)CCCN(C(=O)CCOc1ccccc1)c1nc2c(F)cccc2s1 | inactive | –
6 | CC(=O)Nc1ccc(NC(=O)c2nc(S(=O)(=O)Cc3ccccc3)ncc2Cl)cc1 | inactive | –
7 | Cc1cc(NC(=O)CCCS(=O)(=O)c2nc(-c3cccs3)cc(C(F)(F)F)n2)no1 | inactive | –
8 | CN(C[C@H]1N[C@@H](CO)[C@@H]1c1ccc(C2=CCCC2)cc1)C(=O)c1ccc(F)cc1 | – | 225% [at 8 µM] (inactive)
9 | COc1ccc(-c2cc(C(F)(F)F)nc(S(=O)(=O)CCCC(=O)Nc3cc(C)on3)n2)cc1OC | inactive | –
10 | C[C@@H]1CN([C@H](C)CO)C(=O)CCCn2cc(nn2)CO[C@H]1CN(C)C(=O)Nc1ccc(-c2cccs2)cc1 | inactive | –
11 | O=C(c1cc(-c2cccs2)on1)N1CCN(C(c2ccccc2)c2ccccc2)CC1 | inactive | –
12 | O=C(CCCN1C(=O)/C(=C\c2cccc(Br)c2)SC1=S)Nc1ccccn1 | inactive | –
